This passage reports growth inhibition, inhibition and outcome results from PubChem BioAssay.

Assay [1] can be described thus: antimalarial activity against Dd2 strain (AID 2302;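 active = growth inhibition above 50% at the single 2 µM test dose, taken to imply half-maximal potency below 2 µM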;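 note: 0% = DMSO untreated growth and 100% = chloroquine plus artemisinin killed control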). The note with it: P. falciparum Dd2 in RBCs, LDH growth readout, 72 h; at 2 µM; hits give high values.
The nature of assay [2]: HepG2 cytotoxicity, primary screen, cytotoxicity control for P. falciparum antimalarial project, cell-based, ATP luminescence (AID 2303;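 active = inhibition above 50%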;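 note: 0% = DMSO wells and 100% = digitonin-killed cells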). The note with it: HepG2 viability, 24-48 h, at 10 µM, hits give high values.
The target of assay [3] is L-lactate dehydrogenase (Plasmodium falciparum (isolate CDC / Honduras)) (UniProt Q27743). Description: PfLDH activity inhibition – cell lysate, 3D7 strain, counter-screen for P. falciparum growth inhibition project (AID 2304).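 Note: 0% = vehicle and 100% = reference inhibitor.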 The note with it: P. falciparum 3D7 crude extract, LDH APAD/NBT absorbance; at 2 µM; hits give high values. (Counterscreens check selectivity or assay interference.)
L-lactate dehydrogenase (Plasmodium falciparum (isolate CDC / Honduras)), sequence (Q27743 whole entry, looked up): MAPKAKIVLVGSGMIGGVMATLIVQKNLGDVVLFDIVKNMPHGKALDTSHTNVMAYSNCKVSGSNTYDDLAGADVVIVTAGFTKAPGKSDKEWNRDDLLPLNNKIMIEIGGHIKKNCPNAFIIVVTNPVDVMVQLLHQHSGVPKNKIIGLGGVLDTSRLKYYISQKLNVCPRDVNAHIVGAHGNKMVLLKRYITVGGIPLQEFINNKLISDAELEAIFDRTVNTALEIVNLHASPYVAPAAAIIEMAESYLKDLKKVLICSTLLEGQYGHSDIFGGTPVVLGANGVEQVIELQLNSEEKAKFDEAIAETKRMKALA

The nature of assay [4]: inhibition of 3D7 malaria parasite growth – strain 3D7 (AID 2306).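 Note: 0% = DMSO wells and 100% = chloroquine plus artemisinin control wells.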 The note with it: P. falciparum 3D7 erythrocytic growth, LDH absorbance, 72 h; at 2 µM; hits give high values.
Assay [5] has as its target Calcium-dependent protein kinase 1 (Plasmodium falciparum (isolate 3D7)) (UniProt P62344). Nature of the assay: PfCDPK1 kinase inhibitors, biochemical, TCAMS library (AID 1159585; cut-off not given, nearly all actives have IC50 up to about 0.98 µM;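 note: inhibitors leave more ATP so luminescence rises with inhibition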). The note with it: recombinant PfCDPK1, Kinase-Glo ATP depletion luminescence. In general terms: In Kinase-Glo more light means more ATP remaining.
The target in assay [6] is Plasmodium falciparum protein kinase 6 (PK6, PF3D7_1337100) (UniProt Q8IDW1). Nature of the assay: PfPK6 kinase inhibitors, biochemical, TCAMS library (AID 1159586). The note with it: recombinant PfPK6, Kinase-Glo ATP depletion luminescence.
Plasmodium falciparum protein kinase 6 (PK6, PF3D7_1337100), sequence (Q8IDW1 1-305): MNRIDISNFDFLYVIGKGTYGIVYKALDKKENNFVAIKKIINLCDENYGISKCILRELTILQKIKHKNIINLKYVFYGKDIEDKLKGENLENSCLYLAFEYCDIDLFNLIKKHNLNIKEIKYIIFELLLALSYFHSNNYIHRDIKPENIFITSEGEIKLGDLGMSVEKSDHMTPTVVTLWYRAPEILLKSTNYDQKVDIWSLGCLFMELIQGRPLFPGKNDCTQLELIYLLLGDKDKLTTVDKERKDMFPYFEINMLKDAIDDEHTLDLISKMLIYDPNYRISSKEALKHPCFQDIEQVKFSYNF
The target of assay [7] is Protein kinase 7 (PK7), Plasmodium falciparum 3D7 (PF3D7_0213400) (UniProt Q7YTF7). Description: inhibition of Plasmodium PK7 catalytic activity – biochemical, TCAMS antimalarial set, Kinase-Glo luminescence (AID 1159587). To be noted: recombinant PfPK7, Kinase-Glo ATP depletion luminescence.
Protein kinase 7 (PK7), Plasmodium falciparum 3D7 (PF3D7_0213400), sequence (Q7YTF7 1-343): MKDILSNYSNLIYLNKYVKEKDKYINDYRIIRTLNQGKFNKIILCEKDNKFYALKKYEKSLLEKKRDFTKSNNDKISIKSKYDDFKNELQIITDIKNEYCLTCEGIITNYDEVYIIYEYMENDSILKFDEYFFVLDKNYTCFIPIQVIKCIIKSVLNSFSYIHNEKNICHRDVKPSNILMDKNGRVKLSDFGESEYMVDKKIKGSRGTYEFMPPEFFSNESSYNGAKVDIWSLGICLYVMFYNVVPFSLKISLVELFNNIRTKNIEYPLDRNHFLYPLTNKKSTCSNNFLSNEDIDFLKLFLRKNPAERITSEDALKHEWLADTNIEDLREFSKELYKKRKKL
In assay [8] the target is Calcium-dependent protein kinase 4 (Plasmodium falciparum (isolate 3D7)) (UniProt Q8IBS5). Nature of the assay: PfCDPK4 kinase inhibitors, biochemical, TCAMS library (AID 1159588; cut-off not given, nearly all actives have IC50 up to about 0.91 µM). The note with it: recombinant PfCDPK4, Kinase-Glo ATP depletion luminescence.
Calcium-dependent protein kinase 4 (Plasmodium falciparum (isolate 3D7)), sequence (Q8IBS5 whole entry, looked up): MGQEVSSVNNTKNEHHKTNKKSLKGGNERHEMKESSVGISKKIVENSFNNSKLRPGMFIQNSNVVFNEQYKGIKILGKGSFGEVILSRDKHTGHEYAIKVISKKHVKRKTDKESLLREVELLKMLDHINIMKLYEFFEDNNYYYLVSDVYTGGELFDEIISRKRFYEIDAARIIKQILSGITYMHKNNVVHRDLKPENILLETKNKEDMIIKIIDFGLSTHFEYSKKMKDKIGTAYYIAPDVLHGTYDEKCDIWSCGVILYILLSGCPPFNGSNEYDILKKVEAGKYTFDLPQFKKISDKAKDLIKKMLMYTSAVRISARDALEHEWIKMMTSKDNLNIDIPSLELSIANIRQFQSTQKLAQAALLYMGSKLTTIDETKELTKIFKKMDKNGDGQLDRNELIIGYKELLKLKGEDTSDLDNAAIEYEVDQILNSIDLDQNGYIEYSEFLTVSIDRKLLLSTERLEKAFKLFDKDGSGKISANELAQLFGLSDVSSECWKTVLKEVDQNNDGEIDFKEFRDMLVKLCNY

Broadly, the inhibition is the drop in the measured response relative to a control, in per cent.

Molecules are shown by their SMILES. Unmarked numbers belong to inactive results. For some of these results: Entries with a potency or affinity are not part of this list. Activity calls are given as the source filed them. Unless noted, the rule behind the calls is not given here.

Calcium-dependent protein kinase 1 (Plasmodium falciparum (isolate 3D7)), sequence (P62344 whole entry, looked up): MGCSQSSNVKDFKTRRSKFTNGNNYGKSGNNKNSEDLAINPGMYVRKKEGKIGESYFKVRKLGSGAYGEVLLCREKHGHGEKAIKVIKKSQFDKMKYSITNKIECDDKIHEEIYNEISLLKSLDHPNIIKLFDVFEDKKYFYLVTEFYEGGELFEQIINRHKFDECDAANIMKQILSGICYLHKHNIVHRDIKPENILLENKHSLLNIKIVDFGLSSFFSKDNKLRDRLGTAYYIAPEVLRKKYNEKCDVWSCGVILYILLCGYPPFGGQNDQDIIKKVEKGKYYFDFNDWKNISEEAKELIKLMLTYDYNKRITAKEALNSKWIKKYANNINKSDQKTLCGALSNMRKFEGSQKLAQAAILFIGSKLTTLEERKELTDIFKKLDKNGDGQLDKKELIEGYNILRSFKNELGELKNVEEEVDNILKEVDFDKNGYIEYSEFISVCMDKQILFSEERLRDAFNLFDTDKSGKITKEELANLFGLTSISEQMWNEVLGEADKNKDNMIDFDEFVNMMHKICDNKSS

As for `COc1ccccc1-n1ccnc1SCC(=O)Nc1cccc(C(F)(F)F)c1`, the growth inhibition in assay [1] is 96% (active); in assay [4], 95% (active). The results for the inhibition in assay [2] and in assay [3] were 1% and -2%, respectively. Also, the result in assay [5], in assay [6], in assay [7] and in assay [8] was inactive.
As for `O=C(/C=C/c1ccc(Cl)c(Cl)c1)NCCCCCN1CCC(C(=O)Nc2cccc(Cl)c2)CC1`, the growth inhibition is -2% in assay [1] and 100% (active) in assay [4]. In addition, the inhibition in assay [2] was 48%; in assay [3], -3%. Further, the outcome in assay [5], in assay [6], in assay [7] and in assay [8] was inactive.
For `Cc1cc(NN=Cc2cccc([N+](=O)[O-])c2)c2ccc(F)cc2n1`, the growth inhibition in assay [1] is 98% (active); in assay [4], 101% (active). For the same compound, the inhibition was -18% in assay [2] and -8% in assay [3]. Further, the outcome in assay [5], in assay [6], in assay [7] and in assay [8] was inactive.
As to `CCCC1N=C(N)N=C(N)N1c1ccc(C)cc1` (stereo not given), the growth inhibition is 2% in assay [1] and 94% (active) in assay [4]. Also, the inhibition in assay [2] is 1%; in assay [3] it was -3%. The result in assay [5], in assay [6], in assay [7] and in assay [8] was inactive.
Take `Cc1ccc(CN=C(N)NC(=O)c2nc(Cl)c(NCc3ccc(Cl)cc3)nc2N)c(C)c1`: the growth inhibition in assay [1] is 100% (active); in assay [4] it was 101% (active). In addition, the inhibition in assay [2] is 28%; in assay [3], -5%. Also, the outcome in assay [5], in assay [6], in assay [7] and in assay [8] was inactive.
In the case of `C=CCNS(=O)(=O)c1ccc(NC(=O)C(C)Oc2ccc([N+](=O)[O-])cc2)cc1` (stereo not given), the results for the growth inhibition in assay [1] and in assay [4] were 100% (active) and 101% (active), respectively. Besides, the values for the inhibition in assay [2] and in assay [3] were 14% and -3%, respectively. The outcome in assay [5], in assay [6], in assay [7] and in assay [8] was inactive.
Turning to `O=C(Nc1ccc(Cl)cc1F)NC1CCN(CCCCCNC(=O)[C@@H]2C[C@H]2c2ccc(Cl)c(Cl)c2)CC1`, the growth inhibition is 27% in assay [1] and 101% (active) in assay [4]. Further, the inhibition in assay [2] is 46%; in assay [3] it was -5%. The result in assay [5], in assay [6], in assay [7] and in assay [8] was inactive.
`O=C(Nc1ccc(C(F)(F)F)cc1)c1cc(Br)cnc1NCCCn1ccnc1`: the growth inhibition in assay [1] is 98% (active); in assay [4], 99% (active). Moreover, the results for the inhibition in assay [2] and in assay [3] were 32% and 2%, respectively. Further, the outcome in assay [5], in assay [6], in assay [7] and in assay [8] was inactive.
Turning to `Cc1cc(N2CCOCC2)nc(Nc2ccc(NC(=O)c3cccc4ccccc34)cc2)n1`, the growth inhibition in assay [1] was 11%; in assay [4], 95% (active). Moreover, the inhibition in assay [2] was 44%; in assay [3], -1%. Moreover, the result in assay [5], in assay [6], in assay [7] and in assay [8] was inactive.
Regarding `O=C(Nc1ccc(-c2cccc(-c3nc4ccc(C(F)(F)F)cc4[nH]3)c2)cc1)c1ccncc1`, the results for the growth inhibition in assay [1] and in assay [4] were 23% and 101% (active), respectively. Besides, the figures for the inhibition in assay [2] and in assay [3] were 63% (active) and -4%, respectively. Moreover, the outcome in assay [5], in assay [6], in assay [7] and in assay [8] was inactive.
On to `O=S(=O)(NCCN1CCCC1)c1cccc(-c2ccc(CNCc3ccccc3)cc2)c1`, for which the values for the growth inhibition in assay [1] and in assay [4] were 41% and 95% (active), respectively. Further, the inhibition in assay [2] is 54% (active); in assay [3], -8%. Besides, the outcome in assay [5], in assay [6], in assay [7] and in assay [8] was inactive.
For the compound `FC(F)(F)c1ccc(-c2cncc(-c3ccc(C(F)(F)F)cc3)n2)cc1`, the growth inhibition in assay [1] is 97% (active); in assay [4] it was 98% (active). The inhibition in assay [2] is 9%; in assay [3] it was -7%. In addition, the outcome in assay [5], in assay [6], in assay [7] and in assay [8] was inactive.
On to `O=C(c1cccc(-c2cccc(-c3nc4ccccc4[nH]3)c2)c1)N1CCCCC1CN1CCC(O)C1` (stereo not given), for which the growth inhibition in assay [1] was 56% (active); in assay [4] it was 100% (active). Further, the inhibition in assay [2] was 66% (active); in assay [3] it was 2%. Besides, the result in assay [5], in assay [6], in assay [7] and in assay [8] was inactive.
As for `CC1CCN(CCNC(=O)c2ccc3c(=O)n(Cc4ccc(Cl)cc4)c(=S)[nH]c3c2)CC1`, the results for the growth inhibition in assay [1] and in assay [4] were 75% (active) and 101% (active), respectively. Moreover, the inhibition in assay [2] was 6%; in assay [3], 4%. Further, the outcome in assay [5], in assay [6], in assay [7] and in assay [8] was inactive.
Turning to `COc1ccc(C2CC(=O)C3=C(C2)NC(C)=C(C(=O)OC(C)C)C3c2cccc(O)c2)cc1OC` (stereo not given), the growth inhibition in assay [1] is 85% (active); in assay [4], 100% (active). Also, the inhibition in assay [2] was -2%; in assay [3], -4%. The result in assay [5], in assay [6], in assay [7] and in assay [8] was inactive.
`Cc1cc(C)c2cc(CNCCCNc3nc4ccccc4[nH]3)[nH]c2c1`: the growth inhibition in assay [1] is -2%; in assay [4], 102% (active). In addition, the inhibition in assay [2] is 32%; in assay [3] it was 3%. The outcome in assay [5], in assay [6], in assay [7] and in assay [8] was inactive.
Consider `O=C(Cn1c(SCc2cccc(F)c2F)cc(=O)c2ccccc21)N(CCN1CCCCC1)Cc1ccc(-c2ccc(C(F)(F)F)cc2)cc1`, for which the growth inhibition in assay [1] is 82% (active); in assay [4], 99% (active). Moreover, the inhibition in assay [2] was 41%; in assay [3] it was -1%. Besides, the outcome in assay [5], in assay [6], in assay [7] and in assay [8] was inactive.
For the compound `Cc1cc(CNC(c2ccccc2)C2CCC2)cc(C)c1O` (stereo not given), the figures for the growth inhibition in assay [1] and in assay [4] were 48% and 94% (active), respectively. The inhibition in assay [2] was 78% (active); in assay [3] it was -2%. Besides, the result in assay [5], in assay [6], in assay [7] and in assay [8] was inactive.
Take `Cc1cc(OCCCN2CCCCC2)ccc1NC(=O)COc1ccc(Cl)cc1C(=O)c1cc(C#N)cc(C(F)(F)F)c1`: the growth inhibition was 7% in assay [1] and 87% (active) in assay [4]. In addition, the inhibition is 23% in assay [2] and -5% in assay [3]. For the same compound, the result in assay [5], in assay [6], in assay [7] and in assay [8] was inactive.
As to `Nc1nc(N)c2c(Cl)c(N3CCOCC3)ccc2n1`, the growth inhibition in assay [1] is 3%; in assay [4], 96% (active). Besides, the values for the inhibition in assay [2] and in assay [3] were 65% (active) and 1%, respectively. In addition, the result in assay [5], in assay [6], in assay [7] and in assay [8] was inactive.
